Test results from PubChem BioAssay (EPA / NIEHS).
The source made the active and inactive calls. The calls were made as follows: active = hit-call score of the fitted dose curve at least 0.9, where 1 is the maximum; inactive = score below 0.9.

Assay: BSK_hDFCGF_Proliferation: Cell Proliferation Assessment in the BioMAP Diversity Plus: hDFCGF Assay (AID 2283059);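 also: curves fitted for both rise and fall of signal versus DMSO baseline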
Settings: primary human foreskin fibroblasts
How it was run: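 Steps: dose primary human dermal fibroblasts (foreskin); […] fix in 10% TCA; stain with 0.1% SRB; read 560 nm; fit gain or loss of signal against DMSO.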

| Structure (SMILES) | outcome | AC50 |
| --- | --- | --- |
| Cc1ccc(-c2cc(C(F)(F)F)nn2-c2ccc(S(N)(=O)=O)cc2)cc1 | inactive | – |
| O=C1O[C@H]([C@H](O)CO)C(O)=C1O | inactive | – |
| CCCCc1nc2cccnc2n1Cc1ccc(-c2ccccc2-c2nnn[nH]2)cc1 | – | 18.7 µM (active) |
| CCCC(=O)O | inactive | – |
| CCCCOC(=O)CCCCC(=O)OCCCC | inactive | – |
| CC(C)NCC(O)c1ccc(O)c(O)c1 (stereo unspecified) | – | 26.4 µM (active) |
| Cn1cnc2c1c(=O)[nH]c(=O)n2C | inactive | – |
| O=C(Oc1ccccc1)c1cccc(C(=O)Oc2ccccc2)c1 | inactive | – |
| O=C(O)c1[nH]n(-c2ccc(S(=O)(=O)O)cc2)c(=O)c1N=Nc1ccc(S(=O)(=O)O)cc1 | inactive | – |
| CCCCC(CC)CO (stereo unspecified) | inactive | – |
| CCc1cc(C2=C(C(=O)O)N(c3ccccc3C(F)(F)F)S(=O)(=O)c3ccccc32)cc2c1OCO2 | – | 15.5 µM (active) |
| O=C(N[C@@H](c1ccccc1)[C@@H]1CCCCN1)c1cccc(C(F)(F)F)c1Cl | – | 28.7 µM (active) |
| CCC(C)N(C)C(=O)c1cc2ccccc2c(-c2ccccc2Cl)n1 (stereo unspecified) | inactive | – |
| CCCCCCCCCCCCCCOS(=O)(=O)O | – | 5.36 µM (active) |
| CCCCCCCC(=O)OC | inactive | – |
| CC(C)c1cccc(C(C)C)c1NC(=O)NS(=O)(=O)c1cc(C(C)(C)O)co1 | inactive | – |
| CCN(CC)CCOc1ccc(C(=C(Cl)c2ccccc2)c2ccccc2)cc1 | – | 0.123 µM (active) |
| c1ccc2occc2c1 | inactive | – |
| CCCCCCC(C=O)=Cc1ccccc1 | – | 28.9 µM (active) |
| COC(=O)CCC(=O)OC | inactive | – |
| COC(=O)CCCC(=O)OC | inactive | – |
